# An excerpt weighted towards active compounds, which were near 7.5% of everything screened.
# Rab9 promoter act: qHTS Assay for Rab9 Promoter Activators. Huh7 Rab9 promoter-luciferase reporter, luminescence, 24 h. Potency, µM (series often up to 9.22 µM), without a hit: top-dose activation, negative = inhibition, most hits filed as activators. 320,000 tested, 2.8% active. AID 485297, 2010; note: % of control where 0% means no effect; nearly all actives have a fitted effect of over 60% in size
#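 Rab9 promoter-driven luciferase in stably transfected Huh7 cells; 1500 cells/well rested 2 h, exposed to compound in DMSO for 24 h at 37 °C, 5% CO2. Luminescence read 10 min after adding luciferase reagent at ambient temperature.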
# NPC1 promoter act: qHTS Assay for NPC1 Promoter Activators. Potency, µM (top dose mostly 9.22 µM), for the others: at the highest dose activation, actives largely listed as activators. AID 485313, 2010. 320,000 tested, 2.4% active. Huh7 NPC1 promoter luciferase reporter, 24 h; note: % of control where 0% means no effect; nearly all actives have a fitted effect of over 60% in size
#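 Quantitative HTS used a cell-based reporter: Huh7 cells stably bearing the NPC1 promoter upstream of luciferase were treated with compounds for 24 h, and promoter activation was read as luminescence.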
# Luc counter: Counterscreen for Luciferase (Kinase-Glo TM) Inhibition; Luciferin 4-monooxygenase (Photuris pensylvanica), Q27757; Kinase-Glo luciferase, ATP luminescence, 8 min; Potency, µM (series often up to 38.3 µM), inactives show at the highest dose activity change, negative = inhibition, most hits filed as inhibitors; 200,000 tested, 0.28% active; AID 1379, 2008; note: % is set by controls: 0 for no effect and ±100 for the full control effect; nearly all actives have a fitted effect of over 60% in size
#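 Compounds were added to a substrate mix at pH 7.2 (50 mM imidazole, 10 uM ATP, within the enzyme's linear range), followed by Kinase-Glo detection reagent; luminescence was measured after 8 minutes at ambient temperature.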
# SMN2 splice up: qHTS Assay for Enhancers of SMN2 Splice Variant Expression. Potency, µM (titrated, usually from 46.1 µM), for the others: at the top dose activity change, positive = activation, usual class: activators. AID 1458, 2008. HEK293 SMN2-luciferase splicing reporter, luminescence, 30-36 h. 210,000 tested, 2.8% active; note: % of control where 0% means no effect; nearly all actives have a fitted effect of over 55% in size
#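 qHTS luciferase splicing reporter: luminescence rises when SMN2 exon 7 is included in transfected HEK293 cells. Compound exposure lasted 30-36 h at 37C, with 4.5 mM final sodium butyrate as control, followed by a ONE-Glo read.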
# FLuc modulator: qHTS profiling assay for firefly luciferase inhibitor/activator using purifed enzyme and Km concentrations of substrates (counterscreen for miR-21 project). Luciferin 4-monooxygenase (Photinus pyralis), P08659. 360,000 tested, 6.9% active. Potency, µM (series often up to 57.5 µM), inactives show at the highest dose activity change, negative = inhibition, most hits filed as inhibitors. purified FLuc, Km substrates, luminescence inhibition;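 note: plate controls were vehicle for no effect and reference inhibitor for full effect; nearly all actives have a fitted effect of over 55% in size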
# Target sequence (P08659 whole entry, looked up): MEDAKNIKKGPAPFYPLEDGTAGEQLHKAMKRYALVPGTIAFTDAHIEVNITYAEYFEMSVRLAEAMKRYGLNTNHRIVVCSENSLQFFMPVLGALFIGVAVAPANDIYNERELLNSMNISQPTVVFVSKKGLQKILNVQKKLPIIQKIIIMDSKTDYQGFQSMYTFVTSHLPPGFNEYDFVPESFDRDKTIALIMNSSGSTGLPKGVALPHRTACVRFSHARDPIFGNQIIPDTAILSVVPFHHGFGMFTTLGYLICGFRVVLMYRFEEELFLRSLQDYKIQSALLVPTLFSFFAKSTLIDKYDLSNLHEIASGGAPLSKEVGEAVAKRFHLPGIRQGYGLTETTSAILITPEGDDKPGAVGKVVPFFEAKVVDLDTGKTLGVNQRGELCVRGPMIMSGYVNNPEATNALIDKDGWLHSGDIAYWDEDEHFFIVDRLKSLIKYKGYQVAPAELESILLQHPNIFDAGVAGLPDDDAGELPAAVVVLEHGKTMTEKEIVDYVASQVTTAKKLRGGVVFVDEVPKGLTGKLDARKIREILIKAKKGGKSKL
#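 Purified P. pyralis luciferase, 10 nM final, with Km-level 10 uM D-luciferin and 10 uM ATP in 50 mM Tris acetate pH 7.5, 10 mM Mg acetate, 0.01% Tween-20, 0.05% BSA; 6-point qHTS titration about 60 µM downward; luminescence read.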
# ELG1 genotoxic: qHTS screen for small molecules that induce genotoxicity in human embryonic kidney (HEK293T) cells expressing luciferase-tagged ELG1; HEK293T ELG1-luciferase reporter, luminescence, 16 h; Potency, µM (highest dose often 46 µM), inactives show at the top dose activity change, positive = activation, usual class: activators; 330,000 tested, 1.3% active; note: % of control where 0% means no effect; nearly all actives have a fitted effect of over 60% in size
#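 16 hr compound incubation (37 °C, 5% CO2) of HEK293T cells carrying luciferase-tagged ELG1; luciferase then measured by ONE-Glo luminescence after 30 min at RT.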
# * hit, by the source's call; u = inconclusive; x = no result shown; [ ] = dose if it differs, or a comment. Calls come from the whole dose curve; as a rule, active = well fitted curve in the direction sought with a large enough effect; inconclusive = small, poorly fitted or top-dose-only effect, or another doubt; inactive = no such curve, though single readings can be large; an effect the other way counts as inactive or inconclusive. Potency is the fitted concentration of half-maximal effect.
SMILES,Rab9 promoter act,NPC1 promoter act,Luc counter,SMN2 splice up,FLuc modulator,ELG1 genotoxic
Cc1cc(NC(=O)COc2ccccc2C)no1,3.16µM*,3.16µM*,-2.8%,x,16.9µM*,u
COc1ccc(NC(=S)Nc2cc(C)ccn2)c(OC)c1,u,u,-0.1%,11.2µM*,2.69µM*,u
Cc1cccc(C)c1N/C=C/c1onc(C)c1[N+](=O)[O-],x,x,-0.9%,-0.9%,3.1%,x
Cc1nc2ccccn2c1C(=O)N/N=C/c1cc(C)n(-c2ccc(Cl)cc2)c1C,-0.4%,-3.5%,-2.3%,-63.4%,21.3µM*,-2.6%
COc1ccc(-c2cc(-c3nnc(-c4ccncc4)o3)c3ccccc3n2)cc1,-3.5%,-3.5%,-5.8%,-6.4%[1.84 µM],2.69µM*,-0.3%
COc1ccc(Cc2nc3ccc(C(=O)N4C[C@@H](C)O[C@@H](C)C4)cc3o2)cc1OC,10.3%,26.1%,x,x,15.1µM*,u
Cc1ccc(-c2cc(C(=O)Nc3ccccc3C)c3ccccc3n2)o1,-3.4%,-6.3%,-1.9%,1.2%,8.49µM*,0.8%
COc1ccc(N2CCN(C(=O)Cn3cnc4sc(C)c(S(=O)(=O)N5CCCCC5)c4c3=O)CC2)cc1,x,x,x,4.0%,5.9%,x
O=C(c1ccc(F)cc1)n1ccc(-c2cnc(-c3ccccc3)s2)n1,0.708µM*,1µM*,-0.9%,12.6µM*,u,0.82µM*
CCNC(=O)CCCOc1ccc(Cl)cc1Cl,5.7%,2.7%,-1.0%,4.0%,u,u
O=C(NCc1ccco1)c1cccc(F)c1,x,x,2.5%,-15.9%,2.7%,x
CCOC(=O)C1=C(CSc2nc(-c3ccccc3)ccc2C#N)OC(N)=C(C#N)C1c1ccc(OC)cc1 (configuration not stated),-2.9%,-1.2%,2.1%,-4.1%,15.1µM*,u
C/C(=C\CO)CCO,x,x,0.6%,7.1%,x,x
CC(C)Oc1ccc(CNC(=O)CCCn2c(=O)c3cccn3c3ccccc32)cc1,x,x,x,x,-3.7%,x
O=C(O)CCC(=O)C(=O)O (tested in a mixture with another compound),x,x,0.0%,-6.6%,x,x
O=C(O)/C=C/c1cn(-c2ccccc2)nc1-c1cc2ccccc2o1,0.3%,-1.9%,x,x,15.1µM*,4.0%
O=C(NCc1ccco1)c1cc(-c2ccc(F)cc2)on1,2.82µM*,2.51µM*,6.3%,20.5%,u,u
Cc1ccc2nc(-c3ccc(Cl)c(NC(=O)c4ccc(Br)o4)c3)oc2c1,x,x,x,-8.1%,u,x
COc1cc(NC(=O)c2ccccc2)c(C)cc1NC(=O)CC(CC(=O)O)c1ccccc1 (configuration not stated),0.2%,2.4%,x,x,13.5µM*,4.7%
Cc1ccc(-c2cc(C(=O)NCC(c3ccccc3)N(C)C)c3ccccc3n2)o1 (configuration not stated),x,x,x,x,x,2.4%
Cc1ccc(Cn2cc(S(=O)(=O)c3cccc(Cl)c3)c(=O)c3cc(F)c(N4CCCCC4)cc32)cc1,x,x,x,x,0.5%,x
COc1cccc(NC(=O)c2ccc3c(c2)N(C)CCS3)c1,3.55µM*,1.26µM*,x,x,2.69µM*,u
O=c1c2oc3ccccc3c2n(Cc2cccc(Cl)c2)c(=O)n1Cc1ccco1,x,x,x,x,-8.2%,x
CCOC(=O)N/N=C/c1c(C)nn(-c2cccc(C(F)(F)F)c2)c1Cl,-24.8%,-24.0%,4.1%,-66.2%,-3.8%,0.5%
c1ccc(NC2=Nc3ccccc3CS2)cc1,3.16µM*,1.78µM*,0.4%,11.2µM*,2.69µM*,u
SMILES,Rab9 promoter act,NPC1 promoter act,Luc counter,SMN2 splice up,FLuc modulator,ELG1 genotoxic
COc1cc(C(=O)Nc2ccc3c(c2)OCCO3)ccc1OC(F)F,2.82µM*,3.16µM*,-17.5%,14.1µM*,6.01µM*,u
COCc1c(CCl)cnc(C)c1O,4.3%,-2.0%,1.2%,x,16.9µM*,4.6%
CC1CCN(c2nc3ccccc3nc2C(F)(F)F)CC1,x,x,x,x,0.7%,x
CC(=O)c1c(C)oc2ccc(N(C(=O)Oc3ccccc3)S(=O)(=O)c3ccc(C(C)(C)C)cc3)cc12,x,x,x,-39.8%,-4.9%,x
CCOc1ccc(OCc2ccc(C(=O)NC(C)(C)C)o2)cc1,23.0%,24.3%,x,x,1.9%,-2.6%
COC(=O)c1ccc(C(NC(=O)OCc2ccccc2)/C(F)=C/[C@@H](C)C(=O)NCc2cccnc2)cc1 (some centres not stated),x,x,-1.6%,-13.9%,x,x
COc1ccccc1OCCn1c(SCC(=O)O)nc2ccccc21,5.6%,-1.6%,x,x,1.8%,1.1%
O=C(Nc1cccc(S(=O)(=O)NC2=NCCC2)c1)c1ccccc1,x,x,x,x,x,-0.7%
COc1ccc2ccccc2c1/C=N/NC(=O)c1ccc(C)nc1,3.7%,1.7%,x,x,21.3µM*,0.5%
Cc1nc(NCc2ccccc2)c2nc(-c3ccccc3)n(CCN3CCCCC3)c2n1,x,x,-3.8%,-35.9%,x,x
Cc1ccc(NC(=O)N2CCc3cc(S(=O)(=O)N4CCC(C)CC4)ccc32)cc1C,x,x,x,-5.4%,5.6%,x
Cn1cccc1C(=O)NCc1ccc(S(N)(=O)=O)cc1,-1.6%,-4.9%,x,x,-0.4%,-1.2%
COc1ccc(-c2csc(Nc3cc(C)ccn3)n2)cc1OC,u,u,x,x,10.7µM*,4.9%
Cc1cc(C)c(CSc2nnc(C)n3c2cc2occc23)c(C)c1,x,x,x,x,-8.4%,x
COc1ccc(NC(=O)c2sc3nc4c(c(-c5ccc(OC)cc5)c3c2N)C(=O)CC(C)(C)C4)cc1,x,x,x,-4.5%,-2.1%,x
N/C(=N\OC(=O)COc1ccc2ccccc2c1Br)c1cccnc1,-1.6%,0.7%,1.9%,-1.9%,19µM*,11.3%
Fc1ccccc1Nc1nc2ccccc2n2nnnc12,u,3.3%,0.4%,u,u,13µM*
COc1ccc(-c2cc(C(=O)N3CCN(c4ccccc4)CC3)c3ccccc3n2)cc1OC,-2.4%,-3.3%,-6.7%,24.7%,15.1µM*,-15.4%
Cc1ccccc1NC(=O)c1nc(S(C)(=O)=O)ncc1N(Cc1ccco1)Cc1sccc1C,x,x,x,x,0.7%,x
CN(C)c1ccc(/C=C2\CCCCC2=O)cc1,3.16µM*,3.55µM*,-3.6%,22.4µM*,2.69µM*,5.8µM*
c1ccc(-c2nnc(-c3ccccc3)o2)cc1,1.41µM*,1.58µM*,-21.7%,12.6µM*,5.36µM*,u
COc1ccc(NC(=O)c2cccnc2Nc2ccc(OC)cc2)cc1,6.7%,-4.8%,-3.7%,-3.9%,u,-1.6%
CCOc1ccc(-c2cn3ccccc3n2)cc1,u,u,8.91µM*,0.891µM*,0.536µM*,u
CCC(C)NC(=O)c1ccc(Cn2c(=O)c3cccn3c3cccnc32)cc1 (configuration not stated),x,x,x,x,0.2%,x
CCN(CC)c1ccc(NC(=O)C2CCN(S(=O)(=O)c3c(C)noc3/C=C/c3ccccc3F)CC2)c(C)c1,x,x,x,x,-8.4%,x
